Reference: PubChem BioAssay (EPA / NIEHS)
Results filed as inconclusive are left out. The source holds several records for some structures; these can differ, active in one and inactive in another. Activity calls are given as the source filed them. The calls were made as follows, unless noted: active = hit-call score of the fitted dose curve at least 0.9, where 1 is the maximum; inactive = score below 0.9.

Tests used:
[1] = APR_HepG2_CellCycleArrest_24hr: Apredica 24-hour HepG2 Assay for Cell Cycle Arrest (AID 2282905); details: imaging, actives raise or lower the signal;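 also: cell cycle arrest scored as ratio of 2N to 4N nuclear DNA content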
Procedure, shortened: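 After 24 h exposure at 0.39–200 uM in 0.5% DMSO, fixed cells received Hoechst 33342 staining. Imaging quantified per-nucleus DNA content; gain or loss fitted against DMSO controls.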

[2] = APR_HepG2_NuclearSize_24hr: Apredica 24-hour HepG2 Assay for Nuclear Size (AID 2282907); details: high-content imaging, actives raise or lower the signal
Procedure, shortened: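 Nuclear size from Hoechst 33342-stained, formaldehyde-fixed HepG2 nuclei imaged by high-content microscopy, after 24 h dosing at ten concentrations from 0.39 to 200 uM in 0.5% DMSO; gain or loss relative to DMSO baseline.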

[3] = APR_HepG2_CellLoss_24hr: Apredica 24-hour HepG2 Assay for Cell Loss (AID 2282908); details: high-content imaging;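 as to AC50: fit in both directions so a hit may be cell loss or gain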
Procedure, shortened: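 Nuclei stained with Hoechst 33342 after formaldehyde fixation (3.7%) were imaged at 20x to count cells. Exposure lasted 24 hr, at ten concentrations from 0.39 to 200 uM in duplicate, with 0.5% v/v DMSO. Fit bidirectional, relative to DMSO.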

[4] = APR_HepG2_MicrotubuleCSK_24hr: Apredica 24-hour HepG2 Assay for Microtubule CSK Stabilty (AID 2282909); details: HepG2 microtubule cytoskeleton imaging, actives raise or lower the signal
Procedure, shortened: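 Fixed HepG2 cells were stained for alpha-tubulin and imaged after 24 hr exposure to ten concentrations spanning 0.39–200 uM in 0.5% DMSO. Signal change was fitted in both directions relative to DMSO; taxol was the positive control.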

[5] = APR_HepG2_MitoticArrest_24hr: Apredica 24-hour HepG2 Assay for Mitotic Arrest (AID 2282910); details: high-content imaging, actives raise or lower the signal
Procedure, shortened: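 High-content imaging of fixed HepG2 cells labeled with Hoechst 33342 and anti-phospho-histone H3, after 24 h treatment. Ten concentrations 0.39 to 200 uM in duplicate, final DMSO 0.5%; changes fitted both directions relative to DMSO.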

[6] = APR_HepG2_MitoMembPot_24hr: Apredica 24-hour HepG2 Assay for Mitochondrial Membrane Potential (AID 2282911); details: imaging, actives raise or lower the signal
Procedure, shortened: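 Mitochondrial membrane potential imaged via MitoTracker Red CMXRos (250 nM, 30 min pre-fixation) in fixed HepG2 cells with Hoechst nuclear identification. Ten concentrations 0.39–200 uM, 24 h treatment, 0.5% DMSO; CCCP as positive control.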

[7] = APR_HepG2_MitoMass_24hr: Apredica 24-hour HepG2 Assay for Mitochondrial Mass (AID 2282912); details: high-content imaging, actives raise or lower the signal
Procedure, shortened: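 Endpoint is MitoTracker Red CMXRos (250 nM, 30 min, pre-fixation) intensity from 20x high-content imaging, nuclei located by Hoechst. Human HepG2 cells received ten concentrations from 0.39 to 200 uM in 0.5% DMSO for 24 hr, duplicate wells. Bidirectional fit relative to DMSO.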

[8] = APR_HepG2_p53Act_24hr: Apredica 24-hour HepG2 Assay for p53 Activation (AID 2282913); details: high-content imaging, actives raise or lower the signal;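 also: p53 protein immunofluorescence averaged per cell in HepG2 with Hoechst nuclei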
Procedure, shortened: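 Fluorescence imaging of formaldehyde-fixed HepG2 cells labelled for p53 and with Hoechst, 24 h after dosing (0.39–200 uM, duplicate wells, 0.5% v/v DMSO). Signal fitted in both directions relative to DMSO.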

[9] = APR_HepG2_CellCycleArrest_72hr: Apredica 72-hour HepG2 Assay for Cell Cycle Arrest (AID 2282914); details: high-content imaging, actives raise or lower the signal
Procedure, shortened: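 Read-out: nuclear DNA content from Hoechst 33342 high-content imaging (20x, six fields/well) after 3.7% formaldehyde fixation, fitted bidirectionally against DMSO. Treatment was 72 h in HepG2, ten concentrations 0.39–200 uM, duplicate, 0.5% DMSO.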

[10] = ACEA_ER_80hr: ACEA Biosciences xCELLigence Real-Time Cell Analysis on Estrogen Receptor Agonism for Proliferation (AID 2282667; active = hit-call score of the fitted dose curve at least 0.9, where 1 is the maximum); details: T47D proliferation, impedance (xCELLigence), 80 h
Procedure, shortened: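 Real-time impedance growth kinetics of human T-47D breast cells read 80 h after dosing, gain-of-signal fitted relative to DMSO. Compounds: 1:4 serial series, top final concentration 100 uM, n = 2.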

Measured: AC50

C=C(C)C(=O)[O][Sn]([CH2]CCC)([CH2]CCC)[CH2]CCC
active: [3] 0.773 µM | [5] 0.248 µM | [7] 0.226 µM | [8] 0.294 µM | [9] 0.188 µM
inactive: [1] | [2] | [4] | [6]

O=C(Nc1ccc2[nH]ccc2c1)c1cc2cc(F)ccc2n1Cc1cccc(F)c1
active: [1] 25.4 µM | [3] 22.5 µM | [4] 19.7 µM | [5] 30.9 µM | [6] 2.08 µM | [8] 34.5 µM | [9] 35.7 µM
inactive: [2] | [7]

OCC(O)CCl (stereo not drawn)
inactive: [10]

CC(C)(C)c1cc(O)ccc1O
active: [3] 125 µM | [6] 114 µM | [7] 151 µM
not listed: [10]
inactive: all other assays above

Oc1cccc2cccnc12
active: [1] 15.4 µM | [3] 2.29 µM | [8] 25.9 µM | [9] 1.59 µM
not listed: [10]
inactive: all other assays above

O=c1[nH]c(=O)[nH]c(=O)[nH]1
active: [6] 61.3 µM
not listed: [10]
inactive: all other assays above

CCC(C)(C)c1ccc(O)c(C(C)(C)CC)c1
inactive: [4] | [7]
active: [1] 28.1 µM | [2] 39.1 µM | [3] 40.5 µM | [5] 32.3 µM | [6] 29.7 µM | [8] 32.1 µM | [9] 13.9 µM

ClCC(Cl)CCl
not listed: [10]
inactive: all other assays above

CC12CC1(C)C(=O)N(c1cc(Cl)cc(Cl)c1)C2=O (stereo not drawn)
not listed: [10]
inactive: all other assays above

Cc1ccccc1N
not listed: [10]
inactive: all other assays above

Cn1sc(Cl)cc1=O
active: [3] 109 µM | [5] 110 µM | [7] 117 µM | [8] 113 µM
not listed: [10]
inactive: all other assays above

CCC(=O)C(CC(C)N(C)C)(c1ccccc1)c1ccccc1 (stereo not drawn)
active: [1] 25.1 µM
not listed: [10]
inactive: all other assays above

CC(C)(OO)c1ccccc1
inactive: [7]
active: [1] 78.4 µM | [2] 65.1 µM | [3] 72.2 µM | [4] 75.3 µM | [5] 71.4 µM | [6] 96.2 µM | [8] 65.8 µM | [9] 88.8 µM

C[C@]12CCC(=O)C[C@@H]1CC[C@@H]1[C@@H]2CC[C@]2(C)[C@@H](O)CC[C@@H]12
not listed: [10]
inactive: all other assays above

CC(C)(c1ccccc1)c1ccc(O)c(C(C)(C)c2ccccc2)c1
active: [2] 22 µM | [3] 28.1 µM | [6] 29.4 µM | [8] 40.8 µM
not listed: [10]
inactive: all other assays above

Nc1ncc([N+](=O)[O-])s1
inactive: [10]

ClC1(Cl)C2(Cl)C3(Cl)C4(Cl)C(Cl)(Cl)C5(Cl)C3(Cl)C1(Cl)C5(Cl)C24Cl (stereo not drawn)
not listed: [10]
inactive: all other assays above

COc1cc(-c2ccc(N)c(OC)c2)ccc1N
active: [1] 58.7 µM | [3] 26.9 µM | [5] 28.8 µM | [6] 12.7 µM | [9] 13.8 µM
inactive: [1] | [2] | [3] | [4] | [5] | [6] | [7] | [8] | [9]

CC(=O)[O][Hg][c]1ccccc1
active: [2] 66.6 µM | [3] 5.21 µM | [4] 5.17 µM | [5] 3.06 µM | [9] 28.7 µM
inactive: [1] | [6] | [7] | [8]

Cc1cc(=O)[nH]o1
inactive: [10]

C[C@@H]1C[C@@H]([C@H](O)CC2CC(=O)NC(=O)C2)C(=O)[C@@H](C)C1
active: [1] 1.19 µM | [3] 0.465 µM | [8] 21.7 µM | [9] 7.46 µM
not listed: [10]
inactive: all other assays above

Cl/C=C/Cl
inactive: [10]

O=C1C2(Cl)C3(Cl)C4(Cl)C(Cl)(Cl)C5(Cl)C3(Cl)C1(Cl)C5(Cl)C24Cl (stereo not drawn)
active: [1] 44.6 µM | [3] 44.5 µM | [9] 24.7 µM
not listed: [10]
inactive: all other assays above

C=CC(=O)OCCCCCC(C)C
active: [9] 108 µM
not listed: [10]
inactive: all other assays above

ClCc1ccccn1
inactive: [10]

CCN1CCC2(CC1)COc1cc3c(cc12)N(C(=O)c1ccc(-c2ccc(-c4nnc(C)o4)cc2C)cc1)CC3
active: [3] 17.5 µM | [5] 13.2 µM | [7] 7.43 µM | [8] 25.8 µM
not listed: [10]
inactive: all other assays above

NC(=O)O
active: [1] 10.7 µM | [2] 9.65 µM | [3] 6.38 µM | [4] 12.2 µM | [5] 5.54 µM | [6] 0.205 µM | [7] 59.3 µM | [8] 9.29 µM | [9] 12.2 µM

O=C(O)C(F)(F)C(F)(F)C(F)(F)C(F)(F)C(F)(F)C(F)(F)F
not listed: [10]
inactive: all other assays above

CN(C)N=O
not listed: [10]
inactive: all other assays above

O=C(O)C(Cl)(Cl)Cl
inactive: [1] | [2] | [3] | [4] | [5] | [6] | [7] | [8] | [9]
active: [3] 100 µM | [6] 101 µM | [7] 161 µM | [8] 165 µM | [9] 171 µM

CC(C)(C)CC(C)(C)c1ccc(O)cc1
active: [1] 161 µM | [2] 52.3 µM | [3] 46 µM | [5] 49.6 µM | [6] 25.3 µM | [8] 35 µM | [9] 32 µM
inactive: [4] | [7]

O=C(O)C(F)(F)C(F)(F)C(F)(F)C(F)(F)C(F)(F)C(F)(F)C(F)(F)C(F)(F)C(F)(F)C(F)(F)F
inactive: [2] | [6]
active: [1] 68.4 µM | [3] 83.1 µM | [4] 56.7 µM | [5] 60.9 µM | [7] 76.3 µM | [8] 66.9 µM | [9] 68.8 µM

C=CCc1ccc(OC)cc1
inactive: [10]

CCCCCCCCc1ccc(O)cc1
active: [2] 103 µM | [3] 67 µM | [5] 77.2 µM | [8] 67.3 µM | [9] 52.5 µM
inactive: [1] | [4] | [6] | [7]
